Measurements as given in article PMC4336329 (PLoS ONE, 2015).
Hit rate of the full screen: of about 310,000 compounds, about 14,000 (4.5%) showed an effect of 50% or more. Effects have a minus sign here. This excerpt belongs to a sample that is enriched for strong results.

Target: human ether-à-go-go-related gene (hERG) potassium channel (human, UniProt Q12809)
Assay: primary screen, population patch clamp on CHO cells stably expressing hERG; higher = less effect of the substance
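Further: peak tail current of the secondary pulse compared with the same well before compound.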

Chain of human ether-à-go-go-related gene (hERG) potassium channel (Q12809 whole entry, looked up): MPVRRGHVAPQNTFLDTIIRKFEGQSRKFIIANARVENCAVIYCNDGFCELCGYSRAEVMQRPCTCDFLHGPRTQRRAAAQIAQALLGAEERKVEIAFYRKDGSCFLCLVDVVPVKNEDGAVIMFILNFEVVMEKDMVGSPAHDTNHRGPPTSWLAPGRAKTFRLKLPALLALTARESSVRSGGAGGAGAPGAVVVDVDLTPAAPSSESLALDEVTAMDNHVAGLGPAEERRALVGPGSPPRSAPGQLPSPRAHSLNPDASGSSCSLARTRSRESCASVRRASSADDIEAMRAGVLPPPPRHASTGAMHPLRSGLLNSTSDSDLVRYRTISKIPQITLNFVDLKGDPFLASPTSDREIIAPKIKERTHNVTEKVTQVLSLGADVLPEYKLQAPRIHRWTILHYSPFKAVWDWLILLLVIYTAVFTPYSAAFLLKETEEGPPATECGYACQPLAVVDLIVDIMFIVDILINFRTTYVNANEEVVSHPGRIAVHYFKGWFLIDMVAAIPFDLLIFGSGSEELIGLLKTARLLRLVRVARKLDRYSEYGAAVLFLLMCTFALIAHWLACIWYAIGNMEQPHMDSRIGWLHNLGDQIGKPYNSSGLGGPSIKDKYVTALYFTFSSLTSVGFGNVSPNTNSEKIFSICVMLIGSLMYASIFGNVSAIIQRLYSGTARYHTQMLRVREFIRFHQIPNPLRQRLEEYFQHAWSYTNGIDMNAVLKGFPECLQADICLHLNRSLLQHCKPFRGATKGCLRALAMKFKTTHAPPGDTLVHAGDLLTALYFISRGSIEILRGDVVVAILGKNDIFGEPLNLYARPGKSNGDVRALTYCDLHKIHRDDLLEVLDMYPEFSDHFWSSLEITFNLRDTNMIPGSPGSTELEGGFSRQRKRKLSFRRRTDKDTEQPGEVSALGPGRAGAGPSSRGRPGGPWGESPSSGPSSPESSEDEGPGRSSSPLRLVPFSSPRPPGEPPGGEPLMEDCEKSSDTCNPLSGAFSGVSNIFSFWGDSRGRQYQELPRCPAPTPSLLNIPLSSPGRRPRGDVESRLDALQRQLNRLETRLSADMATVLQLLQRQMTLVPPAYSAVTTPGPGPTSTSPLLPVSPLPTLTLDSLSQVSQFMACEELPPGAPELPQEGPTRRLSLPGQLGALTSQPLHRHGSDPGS

SMILES	hERG current change (%, negative = inhibition) at 10uM [%]
Cc1ccc(-n2c(=O)c3sccc3n(CC(=O)NC3CCCCC3)c2=O)cc1	9.86
CCOC(=O)c1cnc2c(ccc3ccccc32)c1NCCO	-26.4
CN(C)c1cccc(C(=O)OC(C(=O)Nc2ccc(Cl)cc2C(F)(F)F)c2ccccc2)c1 (centres unmarked)	-3.78
COC(=O)[C@H](CC(C)C)NC(=O)NCCCc1ccccc1	1.82
O=S(=O)(c1ccc(F)cc1)N1CCN(CC(O)COCc2cccs2)CC1 (centres unmarked)	-18.5
O=C1O/C(=C\c2ccccc2)c2ccccc21	-57.8
CC1(C)CC(=O)c2cc(C(=O)NCc3ccco3)c(=O)n(-c3ccc(Cl)cc3)c2C1	-22.2
CCCCn1c(SCC(=O)NCCOC)nc2ccc(N3CCOCC3)cc2c1=O	-2.94
O=C(CSc1n[nH]c(=O)n1-c1cccnc1)N1CCOCC1	12
COc1ccccc1CNC(=O)c1ccccc1C(=O)NC(CC(C)C)C(=O)NCc1ccccc1OC (centres unmarked)	10.6
Cc1cc2c(cc1S(=O)(=O)N1CCCC1)n(C)c(=O)c(=O)n2C	-4.62
CC(C)CCN1CCN(Cc2ccc3nsnc3c2)CC1CCO (centres unmarked)	-42.6
COCCN(CCOC)c1nc(-c2ccccc2)nc2ccccc12	-68.2
Cc1ccc(F)cc1NC(=O)C12CC3CC(C1)CC(n1cnc([N+](=O)[O-])n1)(C3)C2	-52.8
O=C1CCN(CCc2ccccc2)CCN1[C@H](CO)c1ccccc1	-25.7
COc1ccc(CN(C)C(=O)CCN2C(=O)c3ccccc3C2=O)c(OC)c1OC	-2.22
Cc1ccc(CSc2nnc(-c3cccc(S(=O)(=O)N4CCOCC4)c3)n2CC(C)C)cc1	-29.5
O=Cc1c(NCc2ccccc2F)c2ccccc2[nH]c1=O	13.8
Cc1ccccc1OCC(=O)NCC1CCCO1 (centres unmarked)	13.3
CN(CC(=O)Nc1ccccc1Br)C(=O)CCC1CCCC1	9.57
Cc1ccc(N2C(=O)CC(Nc3cccc4ccccc34)C2=O)cc1 (centres unmarked)	27.6
Cc1nnc(NC(=O)CSc2nc3c(c(=O)n2C)SC(C)C3)s1 (centres unmarked)	4.1
Cc1c(C(=O)Nc2ccc(F)cc2)sc2ncn(CC(=O)N3CCCCC3)c(=O)c12	1.43

SMILES	hERG current change (%, negative = inhibition) at 10uM [%]
CN1C2CCC1CC(NC(=O)c1ccc(Cl)cc1)C2 (centres unmarked)	7.55
CCOc1ccccc1N1CC(C(=O)N2CCN(Cc3ccc(C#N)cc3)CC2)CC1=O (centres unmarked)	-67.3
CCOc1ccc(N(CC(=O)NC2CCCCC2)C(=O)CCC(=O)Nc2nc(C)cs2)cc1	-50.6
CCN1CCN(CCCNC(=O)c2ccccc2NC(=O)C2=C(C)OCCS2)CC1	1.11
CCOC(=O)c1ccc(-c2ccc3[nH]c4ccccc4c(=O)c3c2)cc1F	13
O=[N+]([O-])c1ccc(Cl)cc1	10.9
COc1ccc(C2CC(c3cccs3)=NN2C(=O)CSc2nncn2C)cc1OC (centres unmarked)	4.67
COc1ccc(-c2coc3c(CN4CCOCC4)c(O)ccc3c2=O)cc1	-21.1
COc1ccccc1NC(=O)Nc1nc(CC(=O)NCc2cccnc2)cs1	-13.3
Cc1ccc(C(=O)N/C(=C/c2ccccc2F)C(=O)NCCCn2ccnc2)cc1	-40.5
CCC(C)CCN1C(Nc2ccccc2)=NC[C@@H]1CC(C)C (some centres unmarked)	-41.1
O=c1[nH]c(O)c(N=Nc2cccc(S(=O)(=O)N3CCOCC3)c2)c(=O)[nH]1	-73.7
CCc1ccc(NC(=O)CNCc2ccc(OC)c(OC)c2)cc1.O=C(O)C(=O)O	-21.3
Cc1ccc(NC(=O)CSc2nnc(/N=C/N(C)C)s2)cc1	-7.65
O=C(CCC1CCCC1)Nc1ccon1	12.2
COc1cc(N)ccc1NC(=O)c1cc2ccccc2o1	13.1
O=C(/C=C/c1ccc(F)cc1)N1CCN(Cc2ccccc2)CC1	-40.6
CC(C)(c1ccccc1)c1ccc(OCCCN2CCNCC2)cc1.O=C(O)C(=O)O	3.19
O=C(COc1ccccc1)N1CCN(C(=O)c2ccc([N+](=O)[O-])cc2)CC1	-62.4
CC(=O)N(Cc1cc2c(C)cc(C)cc2[nH]c1=O)C1CCCCC1	8.13
CC(C)n1cc(C(=O)N2CCCC(N3CCN(c4ccc(F)cc4)CC3)C2)cn1 (centres unmarked)	-34.9
CC(=O)Nc1cccc(C(=O)Nc2ccccc2C(=O)O)c1	7.39
COC(/C=C/Nc1ccc(C)cc1)=C(C#N)C#N	-38

SMILES	hERG current change (%, negative = inhibition) at 10uM [%]
CC1Cc2ccccc2N1C(=S)Nc1cccc(S(=O)(=O)N(C)C)c1 (centres unmarked)	2.06
O=C(COc1ccccc1)N(Cc1ccco1)C1CCS(=O)(=O)C1 (centres unmarked)	-11.5
CC1CCCC(C)N1CCCNC(=O)c1ccc2nc(N3CCCCC3)sc2c1 (centres unmarked)	-38
CCn1cc(CN2CCC(C(=O)Nc3ccc(Oc4ccccc4F)cc3)CC2)c(C)n1	-72.9
Cc1cnc(C(=O)NC2CC(C)(C)Cc3c2cnn3-c2cccc(F)c2)cn1 (centres unmarked)	-33.5
COc1ccc(C2=NNC(c3ccco3)=Nc3ccc(F)cc32)cc1	-10.8
CN(C(=S)NC(=O)c1ccccc1)c1c(N)n(Cc2ccccc2)c(=O)[nH]c1=O	0.51
CCOc1ccc(S(=O)(=O)N2CCN(Cc3ccccc3)CC2)cc1	1.61
O=C(NCC(c1ccco1)N1CCCC1)c1cn(Cc2ccccc2)nc1-c1ccccc1 (centres unmarked)	-58.5
Cc1ccc(NC(=O)CN(C)CC(=O)Nc2sc3c(c2C(N)=O)CCC3)cc1	-55.5
Cc1nnc(N/N=C/c2ccc(-c3ccccc3F)o2)n1N.Cl	-40.3
Cc1nc(CNC(=O)C2CCC(=O)N(Cc3cccc(F)c3)C2)sc1C (centres unmarked)	5.68
CC(C)(C)NC(=O)Cn1nnc(-c2ccccc2Cl)n1	6.43
CN1CCN(C(=O)C2CCCN(S(=O)(=O)c3ccc(Cl)cc3)C2)CC1 (centres unmarked)	-18.8
CSc1cccc(NC(=S)NCCCN2CCN(c3ccc(F)cc3)CC2)c1	-66.7
CN(CC(=O)Nc1ccccc1Br)C(=O)CN1CCN(c2ccccc2Cl)CC1	-29.6
Cc1cccc2c1NC(C)CC2C.Cl (centres unmarked)	8.01
CCCCC1=CC2=CC(=O)C(C)(OC(=O)CC)C(=O)C2=CN1Cc1ccccc1 (centres unmarked)	-42.9
COc1ccc(N2CCN(C(=O)COC(=O)CCOc3ccccc3C)CC2)cc1	-62.5
COc1ccccc1NC(=O)Cn1cnc2c(cnn2-c2ccc(C)c(C)c2)c1=O	12.1
CC(=O)c1ccc(-c2nnc(CCC(=O)N(C)Cc3cccc4cnccc34)o2)s1	-81.4
O=C(NCCC1=CCCCC1)C1CCN(c2nc3ccccc3o2)CC1	-13.9
CCc1nnc(SCC(=O)Nc2ccccc2)n1CC1CCCO1 (centres unmarked)	2.61

SMILES	hERG current change (%, negative = inhibition) at 10uM [%]
COCc1cc(CN2CCN(Cc3ccsc3)C(CCO)C2)ccc1OC (centres unmarked)	-82.9
CC1=C(C)NC(=S)SC1	13.9
CCN(CC)S(=O)(=O)c1cccc(-c2nnc(SCC(=O)NC3CCCC3)n2N)c1	19
COc1cccc(N2C(=O)C3CCCN3C2c2ccc(F)cc2)c1 (centres unmarked)	6.88
O=C(OCC#Cc1c(COC(=O)c2ccccc2)nnn1Cc1ccccc1)c1ccccc1	5.67
CN(C)CCN(Cc1ccco1)S(=O)(=O)c1ccc(-c2ccc(=O)[nH]n2)s1	-64.4
CCCCNc1nc(CC)c2c(c1C#N)CCCC2	8.24
C=CCc1c(C)nc(C)nc1N/N=C/c1ccccc1	-19.2
O=C(CN1C(=O)NC2(CCCCCC2)C1=O)c1ccc(OC(F)F)cc1OC(F)F	-35
O=C(OCc1cccc(Cl)c1)c1cc([N+](=O)[O-])ccc1N1CCOCC1	-38.7
Cc1cc2ccccn2c1C(=O)c1ccc(NN)c([N+](=O)[O-])c1	-6.4
Cc1ccc2sc(N(CCCN(C)C)C(=O)c3ccc(Br)s3)nc2c1C.Cl	-71.7
CN1CCN(CCCNC(=O)c2ccc(CSCc3cccc(Cl)c3)o2)CC1	-40.2
O=C(O)CSCC(=O)Nc1cccc(C(F)(F)F)c1	-6.67
O=S(=O)(Nc1cccc(-c2cn3cccnc3n2)c1)c1ccc(Cl)cc1	16.4
COc1cccc(CN2CCC(C(=O)N3CCN(c4ccccc4F)CC3)CC2)c1	-53
COc1ccc(CNC(C)Cc2cccs2)cc1 (centres unmarked)	-2.79
OCCC1CN(Cc2nc(-c3ccccc3)cs2)CCN1Cc1ccc(F)cc1 (centres unmarked)	-69.8
CCC1CCCCN1CCCNC(=O)C(C)n1nc(C)c2sc3ccccc3c2c1=O (centres unmarked)	-69.8
Cc1ccc(C2=NN3C(C(=O)c4ccccc4)Oc4ccccc4C3C2)cc1 (centres unmarked)	0.487
